The list is not random: actives were taken first. Their share in the collection is about 2.4%.
Pol eta inh: qHTS for Inhibitors of Polymerase Eta. AID 588591, 2011. recombinant Pol eta, fluorescent DNA replication assay. actives 1.2% (n = 390,000). Potency, µM (series often up to 114 µM), for the others: at the highest dose activity change, negative = inhibition, hits mostly inhibitors; further: on the % scale 0 is the no-effect control and ±100 the full control effect
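Pol eta (10 nM) was preincubated with compounds for 15 min at room temperature, after which fluorescent replication substrate (50 nM final) was added to start the reaction. Fluorescence was read kinetically at 0 and 10 min.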
POLI inh: qHTS for Inhibitors of Polymerase Iota. AID 588590, 2011. DNA polymerase iota (Homo sapiens), Q9UNA4. Potency, µM (top dose mostly 115 µM), for inactives: at the highest dose activity, negative = inhibition, usual class: inhibitors. Pol iota fluorescent replication assay, 10 min. actives 1% (n = 390,000)
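Fluorescent replication assay read twice, at 0 min and 10 min after adding 50 nM (final) substrate. Enzyme (10 nM) and compounds were first incubated 15 min at room temperature; enzyme-free buffer wells were negative controls.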
POLB inh: qHTS Assay for Inhibitors of DNA Polymerase Beta | P06746 | Pol beta primer extension/strand displacement, fluorescence kinetic | Potency, µM (highest dose often 114 µM), without a hit: at the highest dose activity change, negative = inhibition, most hits filed as inhibitors | actives 1.3% (n = 340,000) | AID 485314, 2010; further: on the % scale 0 is the no-effect control and ±100 the full control effect
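Preincubation: enzyme (10 nM) with compound, 15 min, RT. Reaction: substrate added to 50 nM final. Reads: 0 and 10 min. Analysis: normalized, Hill fit.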
POLK inh: qHTS for Inhibitors of Polymerase Kappa; DNA polymerase kappa (Homo sapiens), Q9UBT6; purified Pol kappa, fluorescent DNA synthesis assay, 10 min; Potency, µM (titrated, usually from 107 µM), without a hit: at the highest dose activity, negative = inhibition, usual class: inhibitors; actives 0.53% (n = 400,000); AID 588579, 2011; further: on the % scale 0 is the no-effect control and ±100 the full control effect
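Activity was followed as the change in fluorescence between reads at 0 and 10 min after starting the reaction with 50 nM substrate. Beforehand, 10 nM polymerase had been preincubated with compound for 15 min at room temperature.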
WRN inhibitor: qHTS for Inhibitors of WRN Helicase | WRN helicase unwinding, fluorescent forked duplex, kinetic | Potency, µM (doses to about 114 µM), without a hit: at the top dose activity change, negative = inhibition, actives largely listed as inhibitors | AID 651768, 2012 | actives 0.46% (n = 360,000); further: on the % scale 0 is the no-effect control and ±100 the full control effect; nearly all actives have a fitted effect of over 55% in size
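WRN at 20 nM final was preincubated with compound for 15 min at room temperature; reaction started with 100 nM forked duplex oligonucleotide carrying fluorophore and quencher plus 2 mM ATP (final). Unwinding followed kinetically by red fluorescence (ex 525/em 598 nm).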
FEN1 inhibitor: qHTS Assay for the Inhibitors of Human Flap endonuclease 1 (FEN1). P39748. Recombinant FEN1 flap cleavage, fluorescence, 15 min. Potency, µM (top dose mostly 114 µM), for inactives: top-dose activity change, negative = inhibition, actives largely listed as inhibitors. actives 0.35% (n = 390,000); further: on the % scale 0 is the no-effect control and ±100 the full control effect; nearly all actives have a fitted effect of over 65% in size
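Potency values derive from four-parameter Hill fits of normalized qHTS data. The reaction used 10 nM FEN1 preincubated 15 min at room temperature with compound, then 50 nM DNA substrate, read at 0 and 15 min.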
* hit, by the source's call; ? = inconclusive; / = no result given; ! = not confirmed by another sample; [ ] = remark or other dose. The call rests on the fitted dose curve; in most records, active means well fitted curve in the direction sought with a large enough effect; inconclusive means small, poorly fitted or top-dose-only effect, or another doubt; inactive means no such curve, though single readings can be large; an effect the other way counts as inactive or inconclusive. Potency means the concentration at half of the fitted maximal effect.

SMILES	Pol eta inh	POLI inh	POLB inh	POLK inh	WRN inhibitor	FEN1 inhibitor
CCOC(=O)c1ccc2c(c1)C1C=CCC1C(C(=O)O)N2 (configuration not stated)	/	/	4µM*	/	/	/
O=c1cc(N2CCCCC2)[nH]c(=O)n1C1CCCCC1	-10%	-14%	3%	-9%	-8%	-16%
Cc1ccc(Cn2c(=O)c3cccnc3n(CC(=O)Nc3cccc(C(F)(F)F)c3)c2=O)cc1	?	89µM*!	-125%	-30%	0%	?
COc1ccc(/C=C/c2ccc3ccccc3[n+]2C)cc1OC	-2%	-87%	28µM*	?	-20%	-15%
Cc1sc2nc(SCc3ccc(C(=O)O)cc3)n(Cc3ccco3)c(=O)c2c1C	79µM*	?	?	-5%	-19%	1%
Cc1nn(C)c2nc(NNC(=O)Nc3cc(Cl)nc(Cl)c3)cc(C(C)C)c12	/	/	/	-10%[60.1 µM]	/	/
Cc1c(N=Cc2cc3c(cc2[N+](=O)[O-])OCO3)cccc1[N+](=O)[O-]	?	7.9µM*	/	45µM*	1%[11.6 µM]	?
CSc1nc(NCc2ccco2)c2sc3nc(C(C)C)c4c(c3c2n1)CC(C)(C)OC4	-14%	-4%	15%	-16%	6%	-6%
COc1ccc(O)c(/C=N/NC(=O)c2ccc(CSc3nc(C)cc(C)n3)cc2)c1	?	?	25µM*	?	?	-11%
COc1ccc(C(=O)NCC(c2ccc3c(c2)OCO3)N2CCN(C)CC2)cc1OC (configuration not stated)	-21%	21%	0%	-2%[60.1 µM]	/	-2%
COCCN(C(=O)c1cc(-c2ccco2)nc2ccccc12)c1c(N)n(Cc2ccccc2)c(=O)[nH]c1=O	22µM*	18µM*	/	?	?	?
CC(C)Cn1cc(NC(=O)N2CCN(c3ccccc3F)CC2)c2ccccc2c1=O	-16%	62%	26%	-7%	/	-9%
c1ccc(-c2nc(-c3ccco3)n3ccccc23)cc1	?	-6%	35µM*	-8%	-24%	-22%
CCCCN(CCCC)c1ccc(C(=O)c2ccccc2C(=O)O)c(O)c1	-2%	-43%	89µM*	-6%	-9%	8%
CC(=O)c1cccc(NC(=O)Cc2cccs2)c1	?	-18%	32µM*	?	-10%[57.1 µM]	13%
Cc1cc(C)cc(NC(=O)C(NS(=O)(=O)c2cccc3nsnc23)c2ccccc2)c1 (configuration not stated)	-4%	189%	3%	-18%	/	?
Cc1cc(C(=O)COc2ccc3ccc(=O)oc3c2)c(C)n1Cc1cccs1	-18%	-47%	50µM*	-19%	-8%	-11%
CC(C)=CC(=O)Oc1ccc(C(=O)N(C)c2ccccc2I)cc1	/	4%	/	-3%	/	4%
C[N+]1(CC(=O)NNc2c3ccccc3nc3ccccc23)CCOCC1	/	/	25µM*	/	/	/
COc1ccc(/C=c2\sc3nc(=O)c(C)nn3c2=O)c(OC)c1	15%	1%	-8%	-12%	1%	17%
C[C@@H]1O[C@@H](OC[C@H]2O[C@@H](Oc3c(-c4ccc(O)c(O)c4)oc4cc(O)cc(O)c4c3=O)[C@H](O)[C@@H](O)[C@@H]2O)[C@H](O)[C@H](O)[C@H]1O	-10%	9%	8.9µM*	24µM*!	-4%	-2%
C=C(CN(C)C)C(=O)c1cc(OC)c(OC)cc1OC	-7%	-3%	/	-8%	?	3%
COC(=O)c1ccc(/C=N/NC(=O)c2ccc3nc[nH]c3c2)cc1	-16%	21%	6%	-20%	-2%	5%
COc1ccc(-c2cc(C(F)(F)F)n3nc(C(=O)NCC45CC6CC(CC(C6)C4)C5)cc3n2)cc1	-5%	89µM*	?	-20%	/	-24%
COC(=O)/C=C/c1ccc2c(c1)OCO2	-12%	10%	21%	-6%	-4%	-1%
SMILES	Pol eta inh	POLI inh	POLB inh	POLK inh	WRN inhibitor	FEN1 inhibitor
O=C(COC(=O)CNC(=O)c1ccc2c(c1)OCO2)Nc1ncc(Cl)cc1Cl	-20%	30%	14%	-10%	-7%	-5%
COC(=O)c1ccccc1NC(=O)c1cnn2c1NC(=C1CC1)C=C2C(F)F	/	18%	/	3%	/	-25%
Cc1ncc(CO)c2c1Oc1nc(-c3ccc(F)cc3)nc(SCc3ccc(F)cc3Cl)c1C2	-9%	11%	50µM*	-29%	/	-2%
CCOC(=O)C1OC1C(=O)N[C@@H](CC(C)C)C(=O)NCCC(C)C (some centres not stated)	/	/	/	19%[60.1 µM]	/	/
CC1CCCCC1NS(=O)(=O)c1ccc(S(=O)(=O)NCc2ccncc2)cc1 (configuration not stated)	-9%	?	71µM*	0%	-22%	-1%
COc1cc(Cl)c(C)cc1NC(=O)CCn1c(=O)c2cccn2c2cccnc21	79µM*	2%	13%	3%	/	4%
CCc1nnc(NC(=O)c2sc3nc4c(cc3c2N)CCCCCC4)s1	40µM*	25µM*	40µM*	-43%	-10%[11.6 µM]	-1%
CC1=NN(c2ccccc2)C(=O)/C1=C\c1ccc(Br)s1	89µM*	?	1%	-18%	-13%[11.6 µM]	?
C/C(=N\Nc1ccc(Cl)c(C(=O)O)c1)c1cc2ccccc2o1	-20%	99%	16%	-3%	-21%	3%
CCOc1ccc(C2CC(=O)NC(NC(=O)c3ccc(C)cc3)=N2)cc1 (configuration not stated)	-13%	21%	3%	-6%	/	-5%

Screening results from PubChem.
